Source: PubChem BioAssay
D2 ag-1 – activates the human D2 dopamine receptor; activation, % at 2 µM; AID 485358; HEK293 T-REx D2 cells, calcium flux agonist mode; P14416; 340,000 compounds, 0.53% hits;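 active = activation over 3 SD above normal in the single-dose calcium agonist read, cut at about 30% in these data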; note: 0% is about no effect
Target sequence (P14416 whole entry, looked up): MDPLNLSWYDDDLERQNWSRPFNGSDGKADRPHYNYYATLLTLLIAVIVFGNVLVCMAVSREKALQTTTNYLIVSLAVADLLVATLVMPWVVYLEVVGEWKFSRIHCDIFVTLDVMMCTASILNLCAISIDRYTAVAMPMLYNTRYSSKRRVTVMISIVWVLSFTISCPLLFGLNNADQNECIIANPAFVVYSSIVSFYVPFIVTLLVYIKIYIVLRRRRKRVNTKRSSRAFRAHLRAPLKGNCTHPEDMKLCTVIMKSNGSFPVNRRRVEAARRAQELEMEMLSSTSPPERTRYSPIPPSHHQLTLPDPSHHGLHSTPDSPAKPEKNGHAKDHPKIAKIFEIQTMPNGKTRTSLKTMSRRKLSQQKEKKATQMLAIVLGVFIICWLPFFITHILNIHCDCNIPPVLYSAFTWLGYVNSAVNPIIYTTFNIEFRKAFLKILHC
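HEK293 Trex D2 cells, tetracycline-induced, o/n 30 C 5% CO2; no-wash Ca dye, RT 30–90 min; 10-cycle baseline, 23 nl cpd added, kinetic Ca read 180 s; agonist hits = positive Ca response.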
D2 ag-2 – agonists of human D2 dopamine receptor (beta-arrestin); P14416; DiscoveRx PathHunter D2 beta-arrestin, luminescence, 90 min; 100% = 57 uM dopamine signal; activation, % (concentration not given with the values); 360,000 compounds, 0.084% hits; AID 624465; in the data active = activation above about 40%; inconclusive = between about 15% and that limit
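Agonist mode: compounds alone added to overnight-plated D2 PathHunter cells for 90 min at 37 C, with 57 uM final dopamine (EC100) defining full response. Beta-arrestin recruitment detected by chemiluminescent reagent, read after 1 h at ambient temperature.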
D2 PAM-1 – human D2 receptor positive allosteric modulation; potentiation, % (concentration not given with the values); 360,000 compounds, 0.23% hits; P14416; DiscoveRx D2 beta-arrestin cells, luminescence, 90 min; 100% = 57 uM dopamine signal; in the data active = potentiation above about 50%; inconclusive = mostly about 30% to 49%
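PathHunter beta-arrestin assay in DiscoveRx D2 cells. Compounds were added with an EC20 of dopamine (50 nM final) for 90 min at 37 deg C. Luminescence was read 1 h after detection reagent, with 57 uM dopamine as the EC100 control.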
D2 PAM-2 – positively modulates the human D2 dopamine receptor allosterically | 340,000 compounds, 0.34% hits | potentiation, % at 10 µM | HEK293 T-REx D2, calcium flux, EC20 dopamine potentiation | AID 485347;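 active = potentiation over 3 SD above the plate norm, cut at about 30% in these data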; note: 0% is about no effect
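Cells plated with tetracycline inducer and held overnight at 30 C; calcium dye loaded 30–90 min at room temperature; baseline taken, compound added and read 180 s; EC20 dopamine then added and read 180 s.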
D2 antagonist – D2 dopamine receptor (human) antagonism; AID 485344; P14416; HEK293 TREx D2 cells, calcium flux, dopamine EC80; inhibition, % at 10 µM; 340,000 compounds, 2% hits; in the data active = inhibition above about 30%; inactive = below that, where a call was filed; note: 0% is about no effect
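Read-out: kinetic calcium fluorescence (1 cycle/s) in inducible HEK293 T-REx D2 cells after an EC80 dopamine addition that followed 180 s compound preincubation. Loss of the dopamine response indicates antagonism.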
Numbers without * were called inactive; ? = inconclusive; nt = no result given. Hits are enriched below; roughly 2.4% of the tested compounds scored in any of these assays.

SMILES	D2 ag-1	D2 ag-2	D2 PAM-1	D2 PAM-2	D2 antagonist
CCCCNc1nc2c(S(=O)(=O)c3ccc(C)cc3)nnn2c2ccsc12	1	nt	nt	2	nt
CC/C(=N/Nc1ccc(Cl)cc1)c1cnnc(SC)n1	0	-2	-9	6	34*
COc1ccc(N(C)C(=O)c2nc(-c3cccc(F)c3)n3c2CCCCC3)c(OC)c1	1	nt	nt	-5	nt
Clc1ccccc1OCc1nnc(-c2ccccc2Br)o1	-1	-2	-17	-2	36*
CCn1c(=O)c(C(C)=O)nc2ccccc21	0	-4	-8	-2	33*
C#CC(C)(CC)NC(=O)c1cc2c(n(-c3ccc(Cl)cc3)c1=O)CC(C)(C)CC2=O (configuration not stated)	0	nt	nt	-1	nt
CCC(C(=O)O)N1C(=O)c2ccccc2C1=O (configuration not stated)	0	0	1	5	37*
COc1ccc(-c2nc(CN3CCC(C(=O)NCCCOC(C)C)CC3)c(C)o2)cc1OC	-1	nt	nt	2	nt
CCCC12CN3CCN(CC(C3)/C1=N\NC(=O)Nc1ccccc1)C2	1	2	0	1	54*
COc1ccc(/C=C/C(=O)NCC(=O)N/N=C/c2cc(Br)ccc2OC)cc1	0	2	-19	-18	69*
COC(=O)c1ccc(NC(=S)N(Cc2cccnc2)Cc2ccco2)cc1	0	7	6	12	-5
CCc1ccccc1NC(=O)C(NS(=O)(=O)c1ccc2c(c1)CCC(=O)N2)c1ccccc1 (configuration not stated)	-1	nt	nt	nt	nt
COc1ccc(OC)c(C(=O)NC(CC(N)=O)c2ccc(N3CCN(c4ccccn4)CC3)c([N+](=O)[O-])c2)c1 (configuration not stated)	-1	2	-9	-1	32*
COc1ccc(C)c2sc(N(Cc3cccnc3)C(=O)C3CCCCC3)nc12	1	nt	nt	2	nt
CCOc1ccc(-c2nc(-c3cccnc3)no2)cc1	0	-1	5	-4	-18
CCCCOc1ccc(-c2nc(-c3cccnc3)no2)cc1	0	-1	-7	-6	34*
CCC1(c2ccc(F)cc2)NC(=O)N(CC(=O)N2CCOCC2)C1=O (configuration not stated)	-1	-1	-1	-7	13
CCOc1c2ccccc2nn1CCO	-1	-3	-13	14	-1
CCN(CC)S(=O)(=O)c1ccc2c(c1)N(CC(=O)Nc1cccc(C(C)=O)c1)C(=O)CO2	nt	nt	nt	13	nt
CCN1CCN(CCNC(=O)c2ccc3c(c2)N(Cc2ccc(F)cc2)C(=O)c2ccccc2S3=O)CC1 (configuration not stated)	1	-2	-40	-20	55*
COc1ccc(NS(=O)(=O)c2ccc(NC(=O)c3ccccn3)cc2)cc1	0	13	0	73*	-1
Cc1ccc2c(=O)c(C(=O)c3ccccc3)cn(CC(=O)Nc3ccccc3C)c2n1	0	nt	nt	4	nt
COc1ccc(S(=O)(=O)N(C(=O)c2ccco2)c2cc3sc(=O)oc3c3ccccc23)cc1	0	?	97*	2	0
COc1cc(CN2CCCC(CO)(Cc3ccccc3F)C2)ccc1O (configuration not stated)	0	-5	-5	-6	14
Cc1noc(C)c1C(=O)OC(C)C(=O)Nc1ccc(C(N)=O)cc1 (configuration not stated)	0	-3	0	3	14
SMILES	D2 ag-1	D2 ag-2	D2 PAM-1	D2 PAM-2	D2 antagonist
O=C(COc1ccc(Br)cc1Cl)NC1CCN(Cc2ccccc2)CC1	1	-3	-23	-20	67*
COc1cc2[nH]c(C(=O)NCc3ccccc3)cc2c(OC)c1OC	-1	1	-21	-15	84*
COc1ccc(C2/C=C\CN(C(=O)c3ccc(C)cc3)[C@H](Cc3ccccc3)C(=O)N2Cc2ccc(F)cc2)cc1 (some centres not stated)	1	-4	-4	-3	41*
COc1ccc2c(c1OC)C(=O)N1c3ccccc3C(=O)N(c3ccc(F)cc3)C21 (configuration not stated)	0	-2	0	nt	41*
CC(C)OC(=O)c1c(NC(=O)c2cccc(C(F)(F)F)c2)sc2c1CCCC2	-1	nt	nt	-4	nt
Fc1ccc(-n2ncc3c(NCCCc4ccccc4)ncnc32)cc1	0	nt	nt	-1	nt
COC(=O)COc1ccc2c(-c3cccc([N+](=O)[O-])c3)cc(=O)oc2c1	1	1	19	-7	50*
CCOc1cccc(N2CCN(CCNC(=O)Nc3ccc(C)cc3)CC2)c1C	3	-4	-2	-19	44*
N#Cc1c(F)cccc1N1CCOCC1	0	-6	-20	35*	-30
O=C(CN1CCN(S(=O)(=O)c2ccc(Cl)cc2)CC1)Nc1ccc(F)cc1F	1	-1	1	-7	39*
Cc1nnc(SCc2cc(=O)oc3cc(O)ccc23)n1Cc1ccccc1	0	0	-5	5	30*
COc1ccc(C)cc1NC(=O)CN1C(=O)COc2ccc(S(=O)(=O)NC3CCCC3)cc21	1	nt	nt	3	nt
CC(Cc1ccccc1)NC(=O)C1(c2ccccc2)CCOCC1 (configuration not stated)	0	-2	-9	-1	9
CSc1cccc(NC(=O)C2CCN(S(=O)(=O)c3cnc[nH]3)CC2)c1	0	-1	-11	-6	-12
O=c1[nH]c2c(c(=O)[nH]1)CCC2	1	-5	0	-2	37*
CCOCCCNC(=O)c1ccc(CN2CCc3ccccc3C2)cc1	nt	0	-38	nt	nt
CSc1nc2ccccc2c(=O)n1C1CCCCC1	0	0	1	5	17
COc1ccc(CNC(=O)NCc2ccc(OC)c(OC)c2)cc1OC	0	-4	1	-8	3
Cc1cc(Nc2cccc([N+](=O)[O-])c2)n2c(nc3ccccc32)c1C#N	4	-1	16	8	35*
Cc1ccc(C(=O)NCCN2CCCC2)cc1	0	-3	-17	-31	8
Cc1nn(-c2ccc(N3CCOCC3)nn2)c(C)c1CCC(=O)Nc1ccc(F)cc1F	0	nt	nt	20	nt
COc1ccc(N2CCN(C(=O)C(NC(=O)c3c(F)cccc3F)C(C)C)CC2)cc1 (configuration not stated)	-1	2	-1	3	12
CN1CCc2c(c3ccccc3n2Cc2ccccc2)C1	0	-2	-28	-21	33*
C=CCNC(=O)c1ccccc1Cl	0	0	-6	-2	40*
